Laboratory results taken from PubChem BioAssay (NCI).
The panel holds about 83,000 compounds, 20% with a hit somewhere; the sample as a whole holds those more often.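 Interpretation: 100, growth as untreated; towards 0, rising growth inhibition; 0, no net growth; 0 to -100, cell death. Compounds scoring below 10 were considered active.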 The source made the active and inactive calls.

Assays:
Experiment in all cases: NCI-60 one-dose screen, 48 h (100 = growth as untreated, 0 = no growth, -100 = all killed)
HCT-15 colon = conditions: 10 µM unless noted
HT29 colon = conditions: 10 µM unless noted
SNB-75 CNS = conditions: 10 µM unless noted
SNB-19 CNS = conditions: 10 µM unless noted
U251 CNS = conditions: 10 µM unless noted
PC-3 prostate = conditions: 10 µM unless noted
UACC-62 melanoma = conditions: 10 µM unless noted
LOX IMVI melanoma = conditions: 10 µM
SK-MEL-28 melanoma = conditions: 10 µM unless noted
SK-MEL-2 melanoma = conditions: 10 µM unless noted
EKVX NSCLC = conditions: 10 µM unless noted
SN12C renal = conditions: 10 µM unless noted
UO-31 renal = conditions: 10 µM unless noted
TK-10 renal = conditions: 10 µM unless noted
ACHN renal = conditions: 10 µM unless noted
CAKI-1 renal = conditions: 10 µM unless noted
A498 renal = conditions: 10 µM unless noted
CCRF-CEM leukemia = conditions: 10 µM unless noted
MOLT-4 leukemia = conditions: 10 µM unless noted
SK-MEL-5 melanoma = conditions: 10 µM unless noted

Measured: growth

O=C(O)c1ccccc1Cc1ccc2c(c1)CCCC2
inactive: HCT-15 colon 104% | HT29 colon 107% | SNB-75 CNS 87.2% | SNB-19 CNS 102% | U251 CNS 111% | PC-3 prostate 103% | UACC-62 melanoma 96.4% | LOX IMVI melanoma 109% | SK-MEL-28 melanoma 108% | SK-MEL-2 melanoma 113% | EKVX NSCLC 119% | SN12C renal 102% | UO-31 renal 73.1% | TK-10 renal 103% | ACHN renal 104% | CAKI-1 renal 98.5% | A498 renal 107% | CCRF-CEM leukemia 106% | MOLT-4 leukemia 97.9%

COc1cc(C(=O)N2CCN(c3ccccc3)CC2)c2ccccc2n1
active: HT29 colon -19% | SK-MEL-2 melanoma 3.61%
inactive: HCT-15 colon 18.3% | SNB-75 CNS 20.9% | SNB-19 CNS 28.4% | U251 CNS 11.1% | PC-3 prostate 35.5% | UACC-62 melanoma 32.6% | LOX IMVI melanoma 16.5% | SK-MEL-28 melanoma 54.6% | EKVX NSCLC 51.6% | SN12C renal 36.8% | UO-31 renal 44.9% | TK-10 renal 57.1% | ACHN renal 60.6% | CAKI-1 renal 36.2% | A498 renal 32.3% | CCRF-CEM leukemia 29.3% | MOLT-4 leukemia 29.9%

C=C1C(=O)C2CCN1CC2
inactive: HCT-15 colon 105% | HT29 colon 89.8% | SNB-75 CNS 89.2% | SNB-19 CNS 105% | U251 CNS 100% | PC-3 prostate 101% | UACC-62 melanoma 97.3% | LOX IMVI melanoma 98.9% | SK-MEL-28 melanoma 95.6% | SK-MEL-2 melanoma 105% | EKVX NSCLC 103% | SN12C renal 101% | UO-31 renal 89.1% | TK-10 renal 99.9% | ACHN renal 86.8% | CAKI-1 renal 92% | A498 renal 97.6% | MOLT-4 leukemia 78.2%

Nc1ccc(F)cc1F
inactive: HCT-15 colon 108% | HT29 colon 106% | SNB-75 CNS 97.1% | SNB-19 CNS 109% | U251 CNS 106% | PC-3 prostate 89.1% | UACC-62 melanoma 100% | LOX IMVI melanoma 102% | SK-MEL-28 melanoma 92.7% | SK-MEL-2 melanoma 101% | EKVX NSCLC 105% | SN12C renal 100% | UO-31 renal 98.4% | TK-10 renal 106% | ACHN renal 102% | CAKI-1 renal 94.7% | A498 renal 107% | CCRF-CEM leukemia 102% | MOLT-4 leukemia 107%

CC(C)NC(=O)OCc1c(COC(=O)NC(C)C)c(-c2ccc(Cl)cc2)n2c1CCC2
active: CAKI-1 renal 6.56%
inactive: HCT-15 colon 58.4% | HT29 colon 56% | SNB-75 CNS 34.1% | SNB-19 CNS 57.9% | U251 CNS 49% | PC-3 prostate 68.2% | SK-MEL-5 melanoma 68.1% | SK-MEL-28 melanoma 84.7% | SK-MEL-2 melanoma 94.4% | SN12C renal 38.2% | TK-10 renal 57.6% | ACHN renal 11.1% | A498 renal 44.5% | CCRF-CEM leukemia 51.5% | MOLT-4 leukemia 21.9%

CCOC(=O)/C(C)=C\c1ccc(OC)c(OC)c1
inactive: HCT-15 colon 101% | HT29 colon 106% | SNB-75 CNS 92.9% | SNB-19 CNS 107% | U251 CNS 94% | PC-3 prostate 97.5% | UACC-62 melanoma 101% | LOX IMVI melanoma 98% | SK-MEL-28 melanoma 108% | SK-MEL-2 melanoma 112% | EKVX NSCLC 102% | SN12C renal 104% | UO-31 renal 95.1% | TK-10 renal 104% | ACHN renal 103% | CAKI-1 renal 96.1% | A498 renal 95.7% | CCRF-CEM leukemia 88.8% | MOLT-4 leukemia 94.5%

Nc1ccc(F)c(Cl)c1F
inactive: HCT-15 colon 111% | HT29 colon 108% | SNB-75 CNS 89.3% | SNB-19 CNS 110% | U251 CNS 116% | PC-3 prostate 84.1% | UACC-62 melanoma 103% | LOX IMVI melanoma 95.3% | SK-MEL-28 melanoma 109% | SK-MEL-2 melanoma 108% | EKVX NSCLC 107% | SN12C renal 104% | UO-31 renal 98.7% | TK-10 renal 108% | ACHN renal 106% | CAKI-1 renal 97.5% | A498 renal 95% | CCRF-CEM leukemia 99.4% | MOLT-4 leukemia 108%

CC1(C)C2CCC1(C)C1(C2)OCCS1 (centres undefined)
inactive: HCT-15 colon 95.9% | HT29 colon 110% | SNB-75 CNS 78.5% | SNB-19 CNS 88.8% | U251 CNS 97% | PC-3 prostate 92.4% | UACC-62 melanoma 87% | LOX IMVI melanoma 92.2% | SK-MEL-28 melanoma 102% | SK-MEL-2 melanoma 104% | EKVX NSCLC 87.4% | SN12C renal 87.6% | UO-31 renal 90.1% | TK-10 renal 97.9% | ACHN renal 102% | CAKI-1 renal 87.2% | A498 renal 113% | CCRF-CEM leukemia 110% | MOLT-4 leukemia 99.6%

NC(CSSCC(N)C(=O)O)C(=O)O (centres undefined)
active: HT29 colon 5.05% | SNB-75 CNS -3.17% | SNB-19 CNS -6.03% | UACC-62 melanoma -19.3% | SK-MEL-2 melanoma -8.58% | SN12C renal -11.2% | ACHN renal -37.8% | A498 renal -7.36% | CCRF-CEM leukemia -10.1% | MOLT-4 leukemia -9.51%
inactive: HCT-15 colon 34.5% | U251 CNS 27% | PC-3 prostate 27.3% | LOX IMVI melanoma 18.2% | SK-MEL-28 melanoma 18.5% | EKVX NSCLC 21.9% | UO-31 renal 13.9% | TK-10 renal 20.4% | CAKI-1 renal 11.4%

Cc1cccc(C)c1NC(=S)/N=C\c1c(O)[nH]c(=O)[nH]c1=O
inactive: HCT-15 colon 107% | HT29 colon 95.7% | SNB-75 CNS 85.1% | SNB-19 CNS 103% | U251 CNS 96.8% | PC-3 prostate 96% | UACC-62 melanoma 90.9% | LOX IMVI melanoma 98.2% | SK-MEL-28 melanoma 111% | SK-MEL-2 melanoma 103% | EKVX NSCLC 77.3% | SN12C renal 98.5% | UO-31 renal 89.5% | TK-10 renal 106% | ACHN renal 102% | CAKI-1 renal 96.5% | A498 renal 103% | CCRF-CEM leukemia 98.9%

Cc1c(Cl)cccc1N=C=S
inactive: HCT-15 colon 107% | HT29 colon 104% | SNB-75 CNS 70.6% | SNB-19 CNS 93.5% | U251 CNS 106% | PC-3 prostate 89.6% | UACC-62 melanoma 97.4% | LOX IMVI melanoma 103% | SK-MEL-28 melanoma 132% | SK-MEL-2 melanoma 99.5% | EKVX NSCLC 89.1% | SN12C renal 99.9% | UO-31 renal 81.1% | TK-10 renal 106% | ACHN renal 99.3% | CAKI-1 renal 88.8% | A498 renal 117% | CCRF-CEM leukemia 94.6% | MOLT-4 leukemia 109%

CC(C)OCC(CCl)OC(=O)Nc1ccccc1 (centres undefined)
inactive: HCT-15 colon 108% | HT29 colon 102% | SNB-75 CNS 92.2% | SNB-19 CNS 105% | U251 CNS 97.2% | PC-3 prostate 98.8% | UACC-62 melanoma 101% | LOX IMVI melanoma 97% | SK-MEL-28 melanoma 111% | SK-MEL-2 melanoma 102% | EKVX NSCLC 104% | SN12C renal 96.7% | UO-31 renal 80.9% | TK-10 renal 91.7% | ACHN renal 105% | CAKI-1 renal 98.2% | A498 renal 103% | MOLT-4 leukemia 99.9%

CCC(C)C1CCC(O)CC1 (centres undefined)
inactive: HCT-15 colon 104% | HT29 colon 105% | SNB-75 CNS 91.7% | SNB-19 CNS 112% | U251 CNS 98.8% | PC-3 prostate 100% | UACC-62 melanoma 104% | LOX IMVI melanoma 101% | SK-MEL-28 melanoma 106% | SK-MEL-2 melanoma 104% | EKVX NSCLC 113% | SN12C renal 108% | UO-31 renal 90.7% | TK-10 renal 103% | ACHN renal 105% | CAKI-1 renal 96.6% | A498 renal 103% | CCRF-CEM leukemia 125%

Cc1ccc2[nH]c3ccccc3c2c1
inactive: HCT-15 colon 79.6% | HT29 colon 102% | SNB-75 CNS 98.4% | SNB-19 CNS 105% | U251 CNS 96.2% | PC-3 prostate 89.1% | UACC-62 melanoma 98.4% | LOX IMVI melanoma 97% | SK-MEL-28 melanoma 111% | SK-MEL-2 melanoma 109% | EKVX NSCLC 108% | SN12C renal 109% | UO-31 renal 91.3% | TK-10 renal 106% | ACHN renal 110% | CAKI-1 renal 97.3% | A498 renal 82.5% | CCRF-CEM leukemia 92.8% | MOLT-4 leukemia 94.4%

CCNC(=O)OCCc1c2ccccc2nc2ccccc12
inactive: HCT-15 colon 104% | HT29 colon 103% | SNB-75 CNS 81.3% | SNB-19 CNS 111% | U251 CNS 97% | PC-3 prostate 43.9% | UACC-62 melanoma 99.1% | LOX IMVI melanoma 88.4% | SK-MEL-28 melanoma 97.7% | SK-MEL-2 melanoma 111% | EKVX NSCLC 115% | SN12C renal 119% | UO-31 renal 92.2% | TK-10 renal 132% | ACHN renal 94.1% | CAKI-1 renal 121% | A498 renal 111% | CCRF-CEM leukemia 73.7% | MOLT-4 leukemia 76.4%

O=C(c1ccc(Cl)cc1)N1CCCCC1
inactive: HCT-15 colon 98.5% | HT29 colon 101% | SNB-75 CNS 88.5% | SNB-19 CNS 93.7% | U251 CNS 94.7% | PC-3 prostate 97.8% | UACC-62 melanoma 95% | LOX IMVI melanoma 97.6% | SK-MEL-28 melanoma 101% | SK-MEL-2 melanoma 102% | EKVX NSCLC 98.1% | SN12C renal 92.2% | UO-31 renal 93.3% | TK-10 renal 91% | ACHN renal 101% | CAKI-1 renal 97.4% | A498 renal 73.3% | CCRF-CEM leukemia 93.3% | MOLT-4 leukemia 98.9%

C[n+]1cc2cc3c(cc2c2ccccc21)OCO3
inactive: HCT-15 colon 97.2% | HT29 colon 63% | SNB-75 CNS 22.5% | SNB-19 CNS 16.1% | PC-3 prostate 51.6% | SK-MEL-5 melanoma 43.1% | UACC-62 melanoma 72.7% | LOX IMVI melanoma 63.2% | SK-MEL-28 melanoma 45.6% | UO-31 renal 72% | TK-10 renal 92.8% | ACHN renal 106% | CAKI-1 renal 102% | A498 renal 72.8% | CCRF-CEM leukemia 57.5% | MOLT-4 leukemia 12.4%
active: SN12C renal 9.45%
